Assay results reported in PubChem BioAssay (EPA / NIEHS).
Inconclusive results are not listed. Calls of active or inactive are those of the source. The calls were made as follows: active = hit-call score of the fitted dose curve at least 0.9, where 1 is the maximum; inconclusive = response in the unintended direction; inactive = score below 0.9.

Assays:
[1] = target: Cellular tumor antigen p53 (Homo sapiens) (UniProt P04637); assay: TOX21_p53_BLA_p2_ratio: Tox21 HCT-116 p53 Agonism Beta-lactamase Assay, Ratio, Phase 2 (AID 2283592)
Cellular tumor antigen p53 (Homo sapiens), sequence (P04637 whole entry, looked up): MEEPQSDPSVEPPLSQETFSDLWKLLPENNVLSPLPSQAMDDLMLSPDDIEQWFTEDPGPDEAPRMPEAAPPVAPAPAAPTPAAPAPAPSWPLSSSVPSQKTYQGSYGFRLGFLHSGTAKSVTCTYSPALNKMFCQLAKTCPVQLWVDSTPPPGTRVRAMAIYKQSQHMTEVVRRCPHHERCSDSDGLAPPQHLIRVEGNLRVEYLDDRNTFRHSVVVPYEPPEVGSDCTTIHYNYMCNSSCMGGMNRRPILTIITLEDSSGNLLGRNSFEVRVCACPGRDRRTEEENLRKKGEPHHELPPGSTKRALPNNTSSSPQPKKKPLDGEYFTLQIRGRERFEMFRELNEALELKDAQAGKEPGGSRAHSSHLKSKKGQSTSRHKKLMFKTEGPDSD
In short: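 Ratio endpoint: beta-lactamase cleavage of CCF4-AM, blue (460 nm) over green (530 nm). HCT116 reporter line; 16 h treatment, 37C; substrate 2 h RT.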

[2] = target: Cellular tumor antigen p53 (Homo sapiens) (UniProt P04637); assay: TOX21_p53_BLA_p5_ratio: Tox21 HCT-116 p53 Agonism Beta-lactamase Assay, Ratio, Phase 5 (AID 2283599)
In short: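 HCT-116 p53-bla cells (4000/well) plated 5 h, dosed with compound (217-fold DMSO dilution) for 16 h at 37 C; CCF4-AM substrate 2 h at room temperature. Activity is the 460/530 nm emission ratio (405 nm excitation), fitted in gain-of-signal direction versus DMSO.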

[3] = TOX21_p53_BLA_p5_viability: Viability Assessment in the Tox21 HCT-116 p53 Agonism Beta-lactamase Assay, Phase 5 (AID 2283600)
In short: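 Luciferase-coupled ATP quantitation of cells treated for 16 h (37C, 5% CO2) with test chemicals delivered in DMSO via a 217-fold dilution; 4000 cells/well; reagent incubated 30 min at room temperature before luminescence reading.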

[4] = target: Cellular tumor antigen p53 (Homo sapiens) (UniProt P04637); assay: TOX21_p53_BLA_p4_ratio: Tox21 HCT-116 p53 Agonism Beta-lactamase Assay, Ratio, Phase 4 (AID 2283601)
In short: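 HCT-116 p53 beta-lactamase reporter cells (4000/well) preincubated 5 h, then compound (217-fold dilution of DMSO stock) for 16 h at 37C. CCF4-AM substrate added 2 h at room temperature; 460/530 nm emission ratio fitted upward versus DMSO.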

[5] = TOX21_p53_BLA_p4_viability: Viability Assessment in the Tox21 HCT-116 p53 Agonism Beta-lactamase Assay, Phase 4 (AID 2283597);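 also: hits lower the luminescence signal meaning cytotoxicity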
In short: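 Cytotoxicity was inferred from loss of CellTiter-Glo luminescence. HCT116 cells had been dosed with compounds after 5 h plating, incubated 16 h at 37C and 5% CO2, and exposed to the CCF4-AM substrate for 2 h.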

Measured: outcome

C1COCCO1
inactive: [1] | [2] | [3]

O=C(O)[C@H](O)c1ccccc1
not listed: [5]
inactive: all other assays above

CCCCCCCCCCCCCCBr
not listed: [2]
inactive: all other assays above

CN(C)Cc1ccccc1
not listed: [5]
inactive: all other assays above

C=CC[N@@+]12CC[C@@]34c5ccccc5N5/C=C6/[C@H]7C[C@H]8[C@@]9(CC[N@@+]8(CC=C)C/C7=C/CO)c7ccccc7N(/C=C(/[C@@H](C[C@@H]31)/C(=C\CO)C2)[C@H]54)[C@@H]69
inactive: [1] | [2]

CO[C@H]1/C=C/O[C@@]2(C)Oc3c(C)c(O)c4c(O)c(c5c(nc6cc(C)ccn65)c4c3C2=O)NC(=O)/C(C)=C\C=C\[C@H](C)[C@H](O)[C@@H](C)[C@@H](O)[C@@H](C)[C@H](OC(C)=O)[C@@H]1C
inactive: [1] | [5] | [4]

CCCCCCOC(=O)c1cccnc1
not listed: [5]
inactive: all other assays above

CC1(C)O[C@@H]2C[C@H]3[C@@H]4CCC5=CC(=O)C=C[C@]5(C)[C@H]4[C@@H](O)C[C@]3(C)[C@]2(C(=O)CO)O1
inactive: [1] | [2] | [3]

O=C(NCCc1c[nH]c2ccccc12)c1cccnc1
not listed: [5]
inactive: all other assays above

NC(Cc1ccccc1)C(=O)O (centres undefined)
inactive: [1] | [5] | [4]

C1CCc2nnnn2CC1
inactive: [1] | [2] | [3]

C=C(C)C(=O)OCCCCCCOC(=O)C(=C)C
inactive: [1] | [2] | [3]

O=C1NCCN1CCO
not listed: [5]
inactive: all other assays above

CC(C)=CCC[C@@](C)(O)[C@H]1CC=C(C)CC1
inactive: [1] | [2]

CCCCCCCCCCCCOCCCN
inactive: [1] | [5] | [4]

C=CC(=O)OCCOCCOCCOCCOC(=O)C=C
inactive: [1] | [2] | [4]

C=CCCCCCCCC
inactive: [1] | [3] | [4]

O=C1CC[C@@H](C(=O)N[C@H]2C[C@@H]2c2ccccc2)N1
inactive: [1] | [3] | [4]

Cc1ccc2cccnc2c1
not listed: [5]
inactive: all other assays above

c1ccc(SCCSc2ccccc2)cc1
inactive: [1] | [3] | [4]

Cc1ccco1
inactive: [1] | [2] | [4]

C=C(C)C(=O)OC1CC(C)CC(C)(C)C1 (centres undefined)
inactive: [1] | [2] | [4]

CC/C(=C(/CC)c1ccc(OP(=O)(O)O)cc1)c1ccc(OP(=O)(O)O)cc1
inactive: [1] | [2] | [4]

COC(=O)C(C)(C)C
inactive: [1] | [3] | [4]

C=CC(C)(O)CC/C=C(/C)CCC=C(C)C (centres undefined)
inactive: [1] | [3]
